Laboratory results from PubChem BioAssay (EPA / NIEHS).
The source made the active and inactive calls. Rule for the calls: active = hit-call score of the fitted dose curve at least 0.9, where 1 is the maximum; inactive = score below 0.9.

read-out: Tumor necrosis factor (Homo sapiens) (UniProt P01375); assay: BSK_BT_xTNFa: BioMAP Diversity Plus: BT Assay for Tumor necrosis factor alpha (TNF-alpha) Biomarker Activity (AID 2284230); conditions: primary human B cells with PBMC
Description: BSK_BT is a cell-based, multiplexed-readout assay that uses B cell and peripheral blood mononuclear cells, a human vascular primary cell co-culture, with measurements taken at 24 hours after chemical dosing in a microplate: 96-well plate.BSK_BT_xTNFa is an assay component of the BSK_BT assay. It measures secreted TNF-alpha related to regulation of gene expression using LumineX xMAP technology.Data from the assay component BSK_BT_xTNFa was analyzed at the endpoint, BSK_BT_xTNFa, in the positive analysis fitting direction relative to DMSO as the negative control and baseline of activity. Using a type of cytokine quantitation reporter, gain or loss-of-signal activity can be used to understand protein changes. To generalize the intended target to other relatable targets, this assay endpoint is annotated to the 'cytokine' intended target family, where the subfamily is 'inflammatory factor'.
The levels of cell surface (or secreted, indicated by the prefix "s") biomarker endpoints were measured by ELISA. Overt cytotoxicity to cells in confluent adherent cultures (all systems other than the BT system) was assessed by measuring total protein levels using sulforhodamine B (SRB) staining in parallel cultures at the time of biomarker measurements, indicated as SRB endpoints. For proliferation assays for adherent cell types, individual cell types are cultured at sub-confluence and relative cell numbers quantified by SRB staining at time points optimized for each system (48 h: 3C and CASM3C systems; 72 h: BT and HDF3CGF systems; 96 h: SAg system). SRB was performed by staining cells with 0.1% SRB after fixation with 10% TCA and reading wells at 560 nm.Viability and proliferation of PBMC (T cells) was quantified by Alamar Blue reduction for the SAg and BT systems. For PBMC viability (referred to as PBMC Cytotoxicity within the assay endpoint names), cells were plated (75,000/well in a 96-well plate) and then chemical samples added for 1 h before addition of activators, SEB and TSST-1 (20 ng/mL final concentration each). Cells were incubated for 90 h. Then, Alamar Blue (20 uL/well) (Invitrogen, Cat DAL1100) was added for 6 h, and the plates were read with a fluorescence microplate reader at 546/580 nm (excitation/emission). For PBMC proliferation, cells were plated and activated as above but incubated for only 16 h prior to addition of Alamar Blue. Plates were read after 6 h.

Chain of Tumor necrosis factor (Homo sapiens) (P01375 whole entry, looked up): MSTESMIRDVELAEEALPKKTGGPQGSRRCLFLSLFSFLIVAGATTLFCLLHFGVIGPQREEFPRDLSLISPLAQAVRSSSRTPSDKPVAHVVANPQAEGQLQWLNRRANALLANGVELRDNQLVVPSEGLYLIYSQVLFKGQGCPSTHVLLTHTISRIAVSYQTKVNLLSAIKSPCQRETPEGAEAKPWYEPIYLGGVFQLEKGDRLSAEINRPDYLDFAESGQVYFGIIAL

| SMILES | outcome | AC50 |
| --- | --- | --- |
| CC1(C)C2=CCCC(C)(C)[C@]23CC[C@H]1C3 | inactive |  |
| C=C(C)C(=O)OCCOCCOCCOC(=O)C(=C)C | inactive |  |
| COc1cc(Cl)c(OC)cc1N | inactive |  |
| C=C(C)C(=O)OCC(CC)(COC(=O)C(=C)C)COC(=O)C(=C)C |  | 19.7 µM (active) |
| C1=CC2C3C=CC(C3)C2C1 (stereo not drawn) | inactive |  |
| CCCCN(CCCC)C(=O)N(CCCC)CCCC |  | 30.3 µM (active) |
| COc1ccc(OC)c(N=Nc2c(O)ccc3ccccc23)c1 | inactive |  |
| IC(I)I | inactive |  |
| c1ccc(Oc2ccccc2)cc1 | inactive |  |
| CCC(C)c1cc([N+](=O)[O-])cc([N+](=O)[O-])c1OC(=O)OC(C)C (stereo not drawn) |  | 33.5 µM (active) |
| C[C@@H]1CCN(C(=O)[C@H](CCCN=C(N)N)NS(=O)(=O)c2cccc3c2NC[C@H](C)C3)[C@@H](C(=O)O)C1 | inactive |  |
| CCCCCCCCCCCCCCCC(=O)OC/C=C(C)/C=C/C=C(C)/C=C/C1=C(C)CCCC1(C)C | inactive |  |
| CN(C)C(=O)Nc1ccc(Oc2ccc(Cl)cc2)cc1 | inactive |  |
| Clc1cc(Cl)c(-c2c(Cl)c(Cl)cc(Cl)c2Cl)cc1Cl | inactive |  |
| CN(C)C(=S)SC(=S)N(C)C |  | 0.504 µM (active) |
| CC(C=O)Cc1ccc(C(C)(C)C)cc1 (stereo not drawn) | inactive |  |
| O=C1c2ccccc2C(=O)c2c(O)ccc(O)c21 |  | 11 µM (active) |
| CC(=O)Nc1ccc(C(=O)CCl)cc1 |  | 8.47 µM (active) |
| Cc1cc(CCC(=O)OCCOCCOCCOC(=O)CCc2cc(C)c(O)c(C(C)(C)C)c2)cc(C(C)(C)C)c1O | inactive |  |

| SMILES | outcome | AC50 |
| --- | --- | --- |
| C=C(C)C(=O)OCCOCCOCCOCCOC(=O)C(=C)C | inactive |  |
| c1ccc2cc(Nc3ccc(Nc4ccc5ccccc5c4)cc3)ccc2c1 | inactive |  |
| O=C1OC2(c3ccccc31)c1ccc(O)c(Br)c1Oc1c2ccc(O)c1Br | inactive |  |
| C=C(C)[C@H]1CC=C(C)C(=O)C1 | inactive |  |
| CSCCC=O | inactive |  |
| c1ccc(CCc2ccccc2)cc1 | inactive |  |
| CCCCOC(=O)CCCCCCCC(=O)OCCCC | inactive |  |
| CC(=O)C1(C)CC2=C(CCCC2(C)C)CC1C (stereo not drawn) |  | 30.3 µM (active) |
| O=C1OC[C@H](Cc2cccc(O)c2)[C@H]1Cc1cccc(O)c1 | inactive |  |
| CC(C)(C)CC(C)(C)c1ccc(OCCOCC[N+](C)(C)Cc2ccccc2)cc1 |  | 5 µM (active) |
| CC(C)(N=C=O)c1cccc(C(C)(C)N=C=O)c1 | inactive |  |
| CN(c1nccc(=O)[nH]1)C1CCN(c2nc3ccccc3n2Cc2ccc(F)cc2)CC1 | inactive |  |
| COc1ccc(CCN2CCC(Nc3nc4ccccc4n3Cc3ccc(F)cc3)CC2)cc1 |  | 7.19 µM (active) |
| CCN(CC)C(=O)N(CC)CC | inactive |  |
| Oc1c(Cl)cc(Cl)c(Cl)c1Cc1c(O)c(Cl)cc(Cl)c1Cl |  | 15.2 µM (active) |
| CCCCCC(C=O)=Cc1ccccc1 | inactive |  |
| CC(=O)c1c(C)c([N+](=O)[O-])c(C(C)(C)C)c([N+](=O)[O-])c1C | inactive |  |
| CS(=O)(=O)c1ccc(C2=C(c3ccccc3)C(=O)OC2)cc1 | inactive |  |
| CC=Cc1ccc(OCC)c(O)c1 | inactive |  |
